Among the data in PMC11006913 are binding signal values, retold here.

Experiment in all cases: PBM; 200 nM protein, PBS
What all share (conditions): dsDNA, one strand shown

The target in assay [1] is CRX (Homo sapiens, UniProt O43186 26-111).
Assay [2] concerns the target CRX (Homo sapiens, UniProt O43186 26-111, E42D).
The target of assay [3] is VAX1 (Homo sapiens, UniProt Q5SQQ9 86-172).
For assay [4], the target named is VAX1 (Homo sapiens, UniProt Q5SQQ9 86-172, T142I).
Assay [5] addresses CRX (Homo sapiens, UniProt O43186 26-111, R41L).
In assay [6] the target is VAX1 (Homo sapiens, UniProt Q5SQQ9 86-172, K157R).
Sequence of VAX1 (Homo sapiens, UniProt Q5SQQ9 86-172, K157R) (Q5SQQ9 86-172 K157R): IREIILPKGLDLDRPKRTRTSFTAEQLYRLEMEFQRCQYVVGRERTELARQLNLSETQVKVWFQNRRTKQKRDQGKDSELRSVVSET

Sequence of CRX (Homo sapiens, UniProt O43186 26-111, R41L) (O43186 26-111 R41L): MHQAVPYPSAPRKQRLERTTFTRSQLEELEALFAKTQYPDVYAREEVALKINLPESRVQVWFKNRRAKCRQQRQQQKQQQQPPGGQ
Sequence of CRX (Homo sapiens, UniProt O43186 26-111) (O43186 26-111): as the sequence (O43186 26-111 R41L) above, with L16R counted along it
Sequence of CRX (Homo sapiens, UniProt O43186 26-111, E42D) (O43186 26-111 E42D): as the sequence (O43186 26-111 R41L) above, with L16R, E17D counted along it
Sequence of VAX1 (Homo sapiens, UniProt Q5SQQ9 86-172) (Q5SQQ9 86-172): as the sequence (Q5SQQ9 86-172 K157R) above, with R72K counted along it
Sequence of VAX1 (Homo sapiens, UniProt Q5SQQ9 86-172, T142I) (Q5SQQ9 86-172 T142I): as the sequence (Q5SQQ9 86-172 K157R) above, with T57I, R72K counted along it

On to CGCTGCCG, for which the binding signal with CRX [1] was 8.07 upbm affinity estimate (log intensity, higher = more binding, comparable within an allelic series); with CRX [2], 8.09 upbm affinity estimate (log intensity, higher = more binding, comparable within an allelic series); in the assay with VAX1 [3], 6.84 upbm affinity estimate (log intensity, higher = more binding, comparable within an allelic series); with VAX1 [4] it was 7.05 upbm affinity estimate (log intensity, higher = more binding, comparable within an allelic series); with CRX [5], 8.04 upbm affinity estimate (log intensity, higher = more binding, comparable within an allelic series); with VAX1 [6] it was 6.97 upbm affinity estimate (log intensity, higher = more binding, comparable within an allelic series).
As to CACCAGTC, the binding signal with CRX [1] is 8.16 upbm affinity estimate (log intensity, higher = more binding, comparable within an allelic series); with CRX [2], 8.23 upbm affinity estimate (log intensity, higher = more binding, comparable within an allelic series); with CRX [5], 8.2 upbm affinity estimate (log intensity, higher = more binding, comparable within an allelic series).
On to GGGCGCAC, for which the binding signal was 7.78 upbm affinity estimate (log intensity, higher = more binding, comparable within an allelic series) with CRX [1]; 7.93 upbm affinity estimate (log intensity, higher = more binding, comparable within an allelic series) with CRX [2]; 7.95 upbm affinity estimate (log intensity, higher = more binding, comparable within an allelic series) in the assay with CRX [5].
For CAGGAACG, the binding signal in the assay with CRX [1] is 8.49 upbm affinity estimate (log intensity, higher = more binding, comparable within an allelic series); with CRX [2] it was 8.54 upbm affinity estimate (log intensity, higher = more binding, comparable within an allelic series); in the assay with CRX [5], 8.36 upbm affinity estimate (log intensity, higher = more binding, comparable within an allelic series).
As to ACTGGACC, the binding signal with CRX [1] was 8.04 upbm affinity estimate (log intensity, higher = more binding, comparable within an allelic series); with CRX [2], 8.07 upbm affinity estimate (log intensity, higher = more binding, comparable within an allelic series); with CRX [5], 8.11 upbm affinity estimate (log intensity, higher = more binding, comparable within an allelic series).
In the case of ACCCAGTG, the binding signal with CRX [1] was 8.01 upbm affinity estimate (log intensity, higher = more binding, comparable within an allelic series); with CRX [2] it was 8.16 upbm affinity estimate (log intensity, higher = more binding, comparable within an allelic series); with CRX [5], 8.13 upbm affinity estimate (log intensity, higher = more binding, comparable within an allelic series).
On to GATAAACC, for which the binding signal in the assay with CRX [1] was 11.4 upbm affinity estimate (log intensity, higher = more binding, comparable within an allelic series); with CRX [2], 11.1 upbm affinity estimate (log intensity, higher = more binding, comparable within an allelic series); in the assay with CRX [5], 10.9 upbm affinity estimate (log intensity, higher = more binding, comparable within an allelic series).
Take CCGAACCG: the binding signal was 8.21 upbm affinity estimate (log intensity, higher = more binding, comparable within an allelic series) with CRX [1]; 8.3 upbm affinity estimate (log intensity, higher = more binding, comparable within an allelic series) with CRX [2]; 8.28 upbm affinity estimate (log intensity, higher = more binding, comparable within an allelic series) with CRX [5].
With CCGTCGCG, the binding signal with CRX [1] was 8.16 upbm affinity estimate (log intensity, higher = more binding, comparable within an allelic series); with CRX [2] it was 8.11 upbm affinity estimate (log intensity, higher = more binding, comparable within an allelic series); with CRX [5] it was 8.14 upbm affinity estimate (log intensity, higher = more binding, comparable within an allelic series).
For the sequence CAGGTGCG, the binding signal was 8.4 upbm affinity estimate (log intensity, higher = more binding, comparable within an allelic series) in the assay with CRX [1]; 8.3 upbm affinity estimate (log intensity, higher = more binding, comparable within an allelic series) in the assay with CRX [2]; 8.29 upbm affinity estimate (log intensity, higher = more binding, comparable within an allelic series) with CRX [5].
Regarding ACACGCCC, the binding signal was 8.11 upbm affinity estimate (log intensity, higher = more binding, comparable within an allelic series) with CRX [1]; 8.24 upbm affinity estimate (log intensity, higher = more binding, comparable within an allelic series) with CRX [2]; 8.26 upbm affinity estimate (log intensity, higher = more binding, comparable within an allelic series) in the assay with CRX [5].
Regarding ACGGTCCG, the binding signal with CRX [1] is 8.25 upbm affinity estimate (log intensity, higher = more binding, comparable within an allelic series); in the assay with CRX [2] it was 8.46 upbm affinity estimate (log intensity, higher = more binding, comparable within an allelic series); with CRX [5], 8.16 upbm affinity estimate (log intensity, higher = more binding, comparable within an allelic series).
As for AGATAATC, the binding signal with CRX [1] is 12.9 upbm affinity estimate (log intensity, higher = more binding, comparable within an allelic series); in the assay with CRX [2], 12.7 upbm affinity estimate (log intensity, higher = more binding, comparable within an allelic series); with CRX [5] it was 12.7 upbm affinity estimate (log intensity, higher = more binding, comparable within an allelic series).
Turning to AAATCCAA, the binding signal with CRX [1] is 11.2 upbm affinity estimate (log intensity, higher = more binding, comparable within an allelic series); with CRX [2], 11 upbm affinity estimate (log intensity, higher = more binding, comparable within an allelic series); with CRX [5] it was 11 upbm affinity estimate (log intensity, higher = more binding, comparable within an allelic series).
In the case of CGAGTGCG, the binding signal in the assay with CRX [1] is 8.19 upbm affinity estimate (log intensity, higher = more binding, comparable within an allelic series); in the assay with CRX [2], 8.15 upbm affinity estimate (log intensity, higher = more binding, comparable within an allelic series); in the assay with CRX [5] it was 8.17 upbm affinity estimate (log intensity, higher = more binding, comparable within an allelic series).
Take ACCGCACC: the binding signal was 8.25 upbm affinity estimate (log intensity, higher = more binding, comparable within an allelic series) in the assay with CRX [1]; 8.39 upbm affinity estimate (log intensity, higher = more binding, comparable within an allelic series) in the assay with CRX [2]; 8.35 upbm affinity estimate (log intensity, higher = more binding, comparable within an allelic series) in the assay with CRX [5].
CGTTCTAC: the binding signal is 8.44 upbm affinity estimate (log intensity, higher = more binding, comparable within an allelic series) with CRX [1]; 8.39 upbm affinity estimate (log intensity, higher = more binding, comparable within an allelic series) in the assay with CRX [2]; 8.27 upbm affinity estimate (log intensity, higher = more binding, comparable within an allelic series) in the assay with CRX [5].
Turning to CCAGTGCA, the binding signal with CRX [1] is 8.15 upbm affinity estimate (log intensity, higher = more binding, comparable within an allelic series); with CRX [2], 8.21 upbm affinity estimate (log intensity, higher = more binding, comparable within an allelic series); with CRX [5] it was 8.38 upbm affinity estimate (log intensity, higher = more binding, comparable within an allelic series).
On to ACGTCTCG, for which the binding signal with CRX [1] is 8 upbm affinity estimate (log intensity, higher = more binding, comparable within an allelic series); with CRX [2], 8.27 upbm affinity estimate (log intensity, higher = more binding, comparable within an allelic series); with CRX [5] it was 8.17 upbm affinity estimate (log intensity, higher = more binding, comparable within an allelic series).
As for CGCGGCAG, the binding signal was 8.09 upbm affinity estimate (log intensity, higher = more binding, comparable within an allelic series) with CRX [1]; 8.17 upbm affinity estimate (log intensity, higher = more binding, comparable within an allelic series) with CRX [2]; 8.17 upbm affinity estimate (log intensity, higher = more binding, comparable within an allelic series) in the assay with CRX [5].
For the sequence GATTATAA, the binding signal with CRX [1] is 12.7 upbm affinity estimate (log intensity, higher = more binding, comparable within an allelic series); with CRX [2], 12.6 upbm affinity estimate (log intensity, higher = more binding, comparable within an allelic series); with CRX [5], 12.6 upbm affinity estimate (log intensity, higher = more binding, comparable within an allelic series).
Regarding AATATTAC, the binding signal with CRX [1] was 10.1 upbm affinity estimate (log intensity, higher = more binding, comparable within an allelic series); in the assay with CRX [2], 9.84 upbm affinity estimate (log intensity, higher = more binding, comparable within an allelic series); with CRX [5], 9.61 upbm affinity estimate (log intensity, higher = more binding, comparable within an allelic series).
Regarding GGGCTCCA, the binding signal with CRX [1] was 8.35 upbm affinity estimate (log intensity, higher = more binding, comparable within an allelic series); with CRX [2] it was 8.31 upbm affinity estimate (log intensity, higher = more binding, comparable within an allelic series); with CRX [5], 8.31 upbm affinity estimate (log intensity, higher = more binding, comparable within an allelic series).
Turning to CCTGGTGC, the binding signal with CRX [1] is 8.29 upbm affinity estimate (log intensity, higher = more binding, comparable within an allelic series); with CRX [2], 8.25 upbm affinity estimate (log intensity, higher = more binding, comparable within an allelic series); with CRX [5], 8.32 upbm affinity estimate (log intensity, higher = more binding, comparable within an allelic series).
As for ACTAATCT, the binding signal with CRX [1] was 13.1 upbm affinity estimate (log intensity, higher = more binding, comparable within an allelic series); in the assay with CRX [2] it was 13.1 upbm affinity estimate (log intensity, higher = more binding, comparable within an allelic series); in the assay with CRX [5] it was 12.7 upbm affinity estimate (log intensity, higher = more binding, comparable within an allelic series).
In the case of TGCGTCCA, the binding signal was 8.29 upbm affinity estimate (log intensity, higher = more binding, comparable within an allelic series) in the assay with CRX [1]; 8.26 upbm affinity estimate (log intensity, higher = more binding, comparable within an allelic series) with CRX [2]; 8.23 upbm affinity estimate (log intensity, higher = more binding, comparable within an allelic series) with CRX [5].
For CCACCGAG, the binding signal is 8.14 upbm affinity estimate (log intensity, higher = more binding, comparable within an allelic series) with CRX [1]; 8.21 upbm affinity estimate (log intensity, higher = more binding, comparable within an allelic series) with CRX [2]; 8.2 upbm affinity estimate (log intensity, higher = more binding, comparable within an allelic series) with CRX [5].
For the sequence CATGACAG, the binding signal with CRX [1] was 8.34 upbm affinity estimate (log intensity, higher = more binding, comparable within an allelic series); with CRX [2], 8.16 upbm affinity estimate (log intensity, higher = more binding, comparable within an allelic series); in the assay with CRX [5] it was 8.25 upbm affinity estimate (log intensity, higher = more binding, comparable within an allelic series).
Take CGCCCCTC: the binding signal with CRX [1] was 8.34 upbm affinity estimate (log intensity, higher = more binding, comparable within an allelic series); with CRX [2], 8.45 upbm affinity estimate (log intensity, higher = more binding, comparable within an allelic series); with CRX [5], 8.42 upbm affinity estimate (log intensity, higher = more binding, comparable within an allelic series).
As to AAGTATAA, the binding signal with CRX [1] was 10.6 upbm affinity estimate (log intensity, higher = more binding, comparable within an allelic series); in the assay with CRX [2] it was 10.5 upbm affinity estimate (log intensity, higher = more binding, comparable within an allelic series); with CRX [5] it was 10.2 upbm affinity estimate (log intensity, higher = more binding, comparable within an allelic series).
GCCTGACA: the binding signal is 8.49 upbm affinity estimate (log intensity, higher = more binding, comparable within an allelic series) with CRX [1]; 8.43 upbm affinity estimate (log intensity, higher = more binding, comparable within an allelic series) with CRX [2]; 8.39 upbm affinity estimate (log intensity, higher = more binding, comparable within an allelic series) in the assay with CRX [5].
As for CGTATACG, the binding signal is 8.46 upbm affinity estimate (log intensity, higher = more binding, comparable within an allelic series) with CRX [1]; 8.43 upbm affinity estimate (log intensity, higher = more binding, comparable within an allelic series) with CRX [2]; 8.43 upbm affinity estimate (log intensity, higher = more binding, comparable within an allelic series) with CRX [5].
Take GGTTGCCA: the binding signal with CRX [1] is 8.28 upbm affinity estimate (log intensity, higher = more binding, comparable within an allelic series); in the assay with CRX [2] it was 8.39 upbm affinity estimate (log intensity, higher = more binding, comparable within an allelic series); with CRX [5], 8.41 upbm affinity estimate (log intensity, higher = more binding, comparable within an allelic series).
On to GTAGCAAC, for which the binding signal in the assay with CRX [1] is 8.55 upbm affinity estimate (log intensity, higher = more binding, comparable within an allelic series); with CRX [2] it was 8.49 upbm affinity estimate (log intensity, higher = more binding, comparable within an allelic series); with CRX [5], 8.42 upbm affinity estimate (log intensity, higher = more binding, comparable within an allelic series).
